Compound activity as filed in PubChem BioAssay.
Cardiac RTF inh: cardiac RTF calcium desensitization. P19429+P45379. IANBD-labeled cardiac RTF, Ca2+ fluorescence. inhibition, % at 7.15 µM. actives 0.12% (n = 340,000). AID 493244;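 active means inhibition above the mean inhibition of all tested compounds plus 3 SD, cut at about 17% in these data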;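 further: assay run at fixed EC70 calcium of 1.6 mM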
Keap1 Nrf2 FP: Keap1-Nrf2 (human) interaction inhibition; Q14145; Keap1 Kelch-Nrf2 peptide fluorescence polarization, 1536-well; inhibition, % at 9.4 µM; actives 0.15% (n = 340,000); AID 504523; in the data active means inhibition above about 12%;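 further: human Keap1 Kelch domain with fluorescein labeled Nrf2 9mer peptide probe; higher means more block of Keap1 binding to Nrf2 peptide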
Target sequence (Q14145 whole entry, looked up, the tested form may be a part): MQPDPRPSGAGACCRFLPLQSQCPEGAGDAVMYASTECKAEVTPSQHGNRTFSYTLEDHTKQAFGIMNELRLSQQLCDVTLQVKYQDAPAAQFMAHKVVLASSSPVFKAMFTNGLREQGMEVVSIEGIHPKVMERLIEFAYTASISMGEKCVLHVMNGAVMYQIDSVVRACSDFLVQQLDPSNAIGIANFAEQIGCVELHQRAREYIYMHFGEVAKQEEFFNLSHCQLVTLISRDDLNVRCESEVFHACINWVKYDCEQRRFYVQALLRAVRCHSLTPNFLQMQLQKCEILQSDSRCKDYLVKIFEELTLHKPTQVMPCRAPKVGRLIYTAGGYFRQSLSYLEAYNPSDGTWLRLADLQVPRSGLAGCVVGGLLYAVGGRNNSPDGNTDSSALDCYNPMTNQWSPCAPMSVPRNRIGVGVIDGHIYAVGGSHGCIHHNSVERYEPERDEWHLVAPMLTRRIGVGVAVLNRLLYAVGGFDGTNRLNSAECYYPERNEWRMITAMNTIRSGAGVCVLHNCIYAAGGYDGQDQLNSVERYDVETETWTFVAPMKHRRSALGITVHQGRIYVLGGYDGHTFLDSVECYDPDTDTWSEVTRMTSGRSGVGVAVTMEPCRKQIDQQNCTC
RTF Ca sens act: increases calcium sensitivity of human cardiac regulated thin filaments | actives 0.24% (n = 340,000) | P19429+P45379 | AID 493008 | IANBD-labeled TnC RTF fluorescence at EC20 calcium; 0% EC20 calcium, 100% full calcium | activation, % at 7.2 µM;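 active means activation above the mean over all tested compounds plus 3 SD, cut at about 30% in these data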;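 further: rise in fluorescence read as greater calcium sensitivity of cardiac thin filaments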
CRFR2-BP ag: CRF-BP/CRF-R2 complex agonism | HEK293 CRF-R2/CRF-BP, calcium dye fluorescence (FLIPR); percent of saturating CRF peptide response | activation, % at 13.2 µM | actives 0.46% (n = 350,000) | AID 588473;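 active means activation of at least 50%, plus an integration ratio under a set limit after plate pattern correction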
LANA DNA inh: inhibitors of KSHV LANA C-terminal domain DNA binding. MBP-C-LANA/FAM-LBS DNA binding, fluorescence polarization. inhibition, % at 9 µM. actives 0.078% (n = 340,000);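 active means highest replicate inhibition at or above 60% at 9 µM, even if other replicates fall short; inactive means all replicates below 60% inhibition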
CRFR2-BP antag: CRF-BP/CRF-R2 complex antagonism | inhibition, % at 11.8 µM | HEK293 CRF-R2/CRF-BP, CRF-induced calcium fluorescence | actives 0.59% (n = 350,000);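 active means inhibition of the ligand-induced calcium signal above about 50% at the single tested concentration, limit read from the data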
RTF inh confirm: confirmation of inhibitors of cardiac thin filament calcium sensitivity; reconstituted cardiac thin filaments, calcium sensitivity fluorescence; actives 8% (n = 360); inhibition, % at 7.15 µM; AID 504635; shares compounds with Cardiac RTF inh; in the data active means inhibition above about 18%
Hits are given with their value; – = inactive; · = no result shown. Only some compounds are listed: those with a hit (about 1.3% of all), similar ones and a draw of the others.

SMILES	Cardiac RTF inh	Keap1 Nrf2 FP	RTF Ca sens act	CRFR2-BP ag	LANA DNA inh	CRFR2-BP antag	RTF inh confirm
N#CC1(C#N)C(c2ccccc2)OC23CCCCCC2C1(C#N)C(=N)O3 (centres undefined)	–	–	–	–	–	–	·
CC(Oc1ccc(Br)cc1)C(=O)Nc1cc(Cl)ccc1N1CCN(C)CC1 (centres undefined)	–	–	–	–	–	–	·
Cc1ocnc1C(=O)Nc1ccc(Cl)cc1	–	–	–	–	–	–	·
O=C(COC(=O)CCSc1ccc(Cl)cc1)NCc1ccccc1Cl	18	–	–	–	–	–	–
Nc1c(S(=O)(=O)O)cc(NC(=O)c2ccccc2)c2c1C(=O)c1ccccc1C2=O	35	–	–	–	–	–	–
Cc1ccc(NC(=O)Cn2nnc3ccccc3c2=O)cc1C	18	–	–	–	–	–	–
Cc1ccc(-c2nc(N)sc2CC(=O)OCC(=O)NC2CCCC(C)C2C)cc1 (centres undefined)	–	–	–	–	–	–	·
O=C(O)CSc1cc(C(=O)c2ccccc2O)cn2c(=O)c3c4c(sc3nc12)CCCC4	22	–	–	–	–	–	–
Oc1ccc(N=Nc2c(O)ccc3ccccc23)cc1	–	–	–	–	–	–	·
O=C(c1ccccc1)N(NC(=O)C(O)(c1ccccc1)c1ccccc1)c1cccc(F)c1	–	–	–	–	–	–	·
Cc1cccc(N2CCN(C(=O)Cc3ccc(-n4c(=O)[nH]c5ccsc5c4=O)cc3)CC2C)c1 (centres undefined)	–	–	–	–	–	–	·
CC(C)Cn1c(/C=C/c2ccco2)nc2ccccc21	18	–	–	–	–	–	–
N=C(N)c1ccc(N=Nc2c(O)ccc3c2[nH]c2ccccc23)cc1	26	–	–	–	–	–	30
CCOC(=O)c1c(N)sc2c(OC)c(Br)ccc12	21	–	–	–	–	–	–
O=C(c1ccc(Cl)cc1)c1cnc2ccccn12	18	–	–	–	–	–	–
O=C(Nc1ccc(F)cc1F)C1CCN(c2ncnc3c2sc2cccc(F)c23)CC1	–	–	–	–	–	–	·
O=C(Cn1nnc2ccccc2c1=O)Nc1ccc(S(=O)(=O)N2CCOCC2)cc1	17	–	–	–	–	–	–
O=C(Nc1nccs1)c1ccc(-c2ccc(F)cc2)o1	17	–	–	–	–	–	–
COc1cc(OC)c2c(-c3cccc(-c4sccc4C(C)=O)c3)cc(=O)oc2c1	–	–	–	–	–	–	·
CC(=O)Nc1ccc2ccccc2c1	24	–	–	–	–	–	–
COc1cccc(-n2c(SCc3cc(=O)oc4cc(O)c(O)cc34)nc3ccccc3c2=O)c1	17	–	–	–	–	–	–
Cc1cc(C)n(Cc2ccc(C(=O)N/N=C/c3ccc(-c4ccc([N+](=O)[O-])cc4)o3)o2)n1	29	–	–	–	–	–	–
C/C(CC(=O)Nc1ccc(N(C)C)cc1)=N\NC(=O)c1ccc(F)cc1	–	–	–	–	–	–	·
CC1=NN(c2ccc(Br)cc2)C(=O)/C1=C/c1ccc(-c2ccccc2C(=O)O)o1	–	–	–	–	–	–	·
O=C(CSc1ccc(-c2nc3ccccc3[nH]2)cn1)Nc1ccc2c(c1)OCCO2	21	–	–	–	–	–	–
SMILES	Cardiac RTF inh	Keap1 Nrf2 FP	RTF Ca sens act	CRFR2-BP ag	LANA DNA inh	CRFR2-BP antag	RTF inh confirm
CC1(C)Cc2c(C#N)c(SCCO)nc(N3CCOCC3)c2CO1	–	–	–	–	–	–	·
CN(Cc1cn(-c2ccccc2)nc1-c1ccc(F)cc1)C(=O)CCC(=O)O	17	–	–	–	–	–	–
CCOC(=O)C1=C(c2ccccc2)N2CCS(=O)(=O)N=C2S1	–	–	–	–	–	–	·
CCC(=O)OC1(C)C(=O)C2=COC(c3ccc(OC)cc3)=CC2=C(Br)C1=O (centres undefined)	17	–	–	–	–	–	–
O=C(Nc1ncc2c(n1)CC(c1ccco1)CC2=O)c1ccco1 (centres undefined)	–	–	–	–	–	–	·
O=C(O)c1cc(-c2ccccc2)n(-c2ccccc2)n1	–	–	–	–	–	–	·
